Consider 25 compounds from PubChem BioAssay (NCATS).

Inconclusive results are not listed. Unmarked numbers belong to inactive results. Calls of active or inactive are those of the source. The call rests on the fitted dose curve; in most records, active means well fitted curve in the direction sought with a large enough effect; inconclusive means small, poorly fitted or top-dose-only effect, or another doubt; inactive means no such curve, though single readings can be large; an effect the other way counts as inactive or inconclusive.

Experiment [1] is described as follows: Primary redox qHTS assay for identification of artifact compounds. (AID 1845223). Summed up:
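Redox-cycling detection via DTT (250 uM final) oxidation coupled to Amplex Red (25 uM)/HRP (250 mU/mL) in HBSS. 15 min preincubation plus 30 min after DTT, room temperature. Ex/Em 525/598 nm; 4-parameter Hill fit against DMSO and 10 uM DA3003.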
(qHTS replaces the single test concentration by a dilution series.)

Experiment [2] is described as follows: Quantitative High-Throughput drug screen in 47 multiple myeloma cell lines against the NCATS MIPE library collection: FR4_PLB cell viability assay (AID 1918924; further: nearly all actives have a fitted effect of over 35% in size; further: potency means the concentration at half of the fitted maximal effect). An outline of the steps:
(§1)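 Relative luminescence from CellTiter-Glo served as the viability signal, referenced to DMSO-treated (100%) and cell-free medium (0%) controls. Treatment lasted 48 hours at 37C with 500 cells per well.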

The nature of experiment [3]: Quantitative High-Throughput drug screen in 47 multiple myeloma cell lines against the NCATS MIPE library collection: ARP1_JJKsccF8 cell viability assay (AID 1918928; further: nearly all actives have a fitted effect of over 40% in size; further: potency means the concentration at half of the fitted maximal effect). An outline of the steps:
(§2)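 500 cells/well; MIPE 4.0 library pinned in; 48 h, 37 °C, 5% CO2; CellTiter-Glo ATP luminescence. Controls: DMSO = 100% viability, medium only = 0%.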

Experiment [4] in a line: Quantitative High-Throughput drug screen in 47 multiple myeloma cell lines against the NCATS MIPE library collection: Delta47_JCRB cell viability assay (AID 1918925; further: nearly all actives have a fitted effect of over 45% in size; further: potency means the concentration at half of the fitted maximal effect). An outline of the steps:
(§3)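 We plated 500 myeloma cells per well, pinned in MIPE 4.0 compounds, and incubated for 48 hours at 37C. ATP was then quantified with CellTiter-Glo, with DMSO and media-only wells defining 100% and 0%.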

Experiment [5] can be described thus: Quantitative High-Throughput drug screen in 47 multiple myeloma cell lines against the NCATS MIPE library collection: AMO1_DSMZ cell viability assay (AID 1918927; further: nearly all actives have a fitted effect of over 30% in size; further: potency means the concentration at half of the fitted maximal effect). Summed up:
as §3

Experiment [6] can be described thus: Quantitative High-Throughput drug screen in 47 multiple myeloma cell lines against the NCATS MIPE library collection: ARD_JJKsccE7 cell viability assay (AID 1918929; further: potency means the concentration at half of the fitted maximal effect). Summed up:
as §3

Experiment [7] can be described thus: Quantitative High-Throughput drug screen in 47 multiple myeloma cell lines against the NCATS MIPE library collection: KMM1_JCRB cell viability assay (AID 1918960). Further: nearly all actives have a fitted effect of over 30% in size. Further: potency means the concentration at half of the fitted maximal effect. Summed up:
as §2

Experiment [8] in a line: Quantitative High-Throughput drug screen in 47 multiple myeloma cell lines against the NCATS MIPE library collection: EJM_DSMZ cell viability assay (AID 1918926; further: nearly all actives have a fitted effect of over 30% in size; further: potency means the concentration at half of the fitted maximal effect). An outline of the steps: as §3
The nature of experiment [9]: Quantitative High-Throughput drug screen in 47 multiple myeloma cell lines against the NCATS MIPE library collection: Karpas620_DSMZ cell viability assay (AID 1918959). Further: nearly all actives have a fitted effect of over 30% in size. Further: potency means the concentration at half of the fitted maximal effect. Summed up:
as §1

Experiment [10] is described as follows: Quantitative High-Throughput drug screen in 47 multiple myeloma cell lines against the NCATS MIPE library collection: Karpas417_ECACC cell viability assay (AID 1918961). Further: potency means the concentration at half of the fitted maximal effect. To be noted: Karpas417 myeloma viability, CellTiter-Glo ATP luminescence, 48 h; viability (% of DMSO): at 45.8 µM (top of the series). Summed up: as §1

As for `O=C1C(c2c(O)[nH]c3ccccc23)=Nc2ccccc21`, the compound was classed as inactive in experiment [1]. For the same compound, the results for the Potency in [2] and in experiment [3] were 14.8 µM (active) and 6.62 µM (active), respectively.
Consider `CCc1cccc(CC)c1NC(=O)N1Cc2[nH]nc(NC(=O)c3ccc(N4CCN(C)CC4)cc3)c2C1`, for which the result in [1] was inactive. The Potency in [4] is 5.9 µM (active); in experiment [5], 7.43 µM (active); in experiment [6] it was 1.18 µM (active); in [7] it was 7.43 µM (active).
With `COc1ccc(Cn2ccc3ccc(C(=O)NO)cc32)cc1`, in experiment [1], the compound was classed as inactive. The Potency result in experiment [2] and in [9] was “inactive” each time. The results for the Potency in [8] and in experiment [5] were 20.9 µM (active) and 16.6 µM (active), respectively.
Turning to `Nc1ccc(-c2ccc3ncc4ccc(=O)n(-c5cccc(C(F)(F)F)c5)c4c3c2)cn1`, the outcome in experiment [1] was inactive. The Potency in experiment [8] is 0.0187 µM (active).
For `CNC(=O)c1cc(Oc2ccc(NC(=O)Nc3ccc(Cl)c(C(F)(F)F)c3)c(F)c2)ccn1`, the result in experiment [1] was inactive. For the same compound, the Potency in [2] is 23.5 µM (active); in experiment [5], 5.9 µM (active); in experiment [3], 23.5 µM (active); in [6], 5.26 µM (active); in experiment [9] it was 10.5 µM (active); in [7], 2.96 µM (active). The Potency in experiment [10] was 4.69 µM (active).
`C=CC(=O)Nc1cccc(Sc2nc(Nc3ccc(N4CCN(C)CC4)cc3)ncc2Cl)c1`: the compound was called inactive in experiment [1]. Further, the Potency in [8] was 18.7 µM (active).
Consider `CC(=O)Nc1cccc(-n2c(=O)n(C3CC3)c(=O)c3c(Nc4ccc(I)cc4F)n(C)c(=O)c(C)c32)c1`, for which the call in experiment [1] was inactive. The Potency in [2] is 0.743 µM (active); in experiment [8], 0.0372 µM (active); in experiment [5] it was 1.18 µM (active); in [9], 0.0296 µM (active); in [7] it was 0.0935 µM (active); in experiment [10] it was 0.0662 µM (active). In experiment [3], the Potency result is “inactive”.
On to `Fc1ccc(CNc2ncnc3ccc(F)cc23)cc1`, for which the outcome in experiment [1] was inactive. In addition, the Potency was 7.43 µM (active) in [4]; 6.62 µM (active) in experiment [8]; 7.43 µM (active) in experiment [5]; 6.62 µM (active) in experiment [3]; 4.69 µM (active) in experiment [6]; 4.18 µM (active) in experiment [7].
As to `CCCCn1c(=O)n(Cc2ccccc2F)c(=O)c2[nH]c(Cc3ccc(NC(C)=O)cc3)nc21`, the outcome in experiment [1] was inactive. For the same compound, the Potency result in experiment [4], in experiment [6], in [9] and in [7] was “inactive” throughout.
With `CN[C@@H](C)[C@H]1[C@H](O)C[C@@]2(C)[C@@H]3CC[C@H]4C(C)(C)[C@@H](NC)CC[C@@]45C[C@@]35CC[C@]12C`, in experiment [1], the redox activity (% of DA3003) is -0.744% [at 11.5 µM]. The Potency result in [4], in experiment [8], in experiment [9] and in [7] was “inactive” in each case. In addition, the Potency in experiment [3] is 23.5 µM (active).
In the case of `C[C@H](c1ccc(F)cc1CCCC(=O)O)N(c1cc(F)ccc1F)S(=O)(=O)c1ccc(Cl)cc1`, in experiment [1], the outcome was inactive. In addition, the Potency in [4] is 20.9 µM (active); in experiment [3], 0.935 µM (active). The Potency entry in experiment [5] and in experiment [9] was “inactive” each time.
Consider `CCN(CCO)CCCOc1ccc2c(Nc3cc(CC(=O)Nc4cccc(F)c4)[nH]n3)ncnc2c1`, for which the call in experiment [1] was inactive. For the same compound, the Potency entry in experiment [2], in [8], in [6], in experiment [9] and in [7] was “inactive” each time. In addition, the Potency is 0.187 µM (active) in experiment [5] and 0.469 µM (active) in experiment [10].
As to `c1cc(OCCN2CCCCC2)cc(-c2n[nH]c3ccc(-c4ncn[nH]4)cc23)c1`, in experiment [1], the result was inactive. In addition, the values for the Potency in experiment [4], in [8] and in experiment [6] were 13.2 µM (active), 33.2 µM (active) and 2.35 µM (active), respectively. Further, the Potency result in [9] is “inactive”.
For `Cc1cc2c(cc1C1(c3ccc(C(=O)O)cn3)CC1)C(C)(C)CCC2(C)C`, the compound was classed as inactive in experiment [1]. Also, the Potency entry in [2], in experiment [8], in [9] and in [7] was “inactive” throughout. Further, the Potency in experiment [5] is 5.26 µM (active); in experiment [3], 26.4 µM (active).
For `c1ccc(CNc2nc(N3CCOc4ccccc43)nc3c2CCCC3)cc1`, in experiment [1], the compound was called inactive. The Potency entry in experiment [2], in experiment [8] and in [9] was “inactive” throughout. Moreover, the Potency in experiment [5] was 16.6 µM (active).
As to `Cc1cc(C(C)Nc2ccccc2)c2nc(N3CCOCC3)cc(=O)n2c1` (stereo not given), the result in [1] was inactive. Moreover, the Potency in [4] is 9.35 µM (active); in [5], 18.7 µM (active).
In the case of `C[C@@H](NC(=O)c1ncnc(N)c1Cl)c1ncc(C(=O)Nc2cc(C(F)(F)F)c(Cl)cn2)s1`, the result in experiment [1] was inactive. Also, the Potency is 14.8 µM (active) in [2], 10.5 µM (active) in experiment [5], 26.4 µM (active) in experiment [9] and 2.96 µM (active) in experiment [10]. Further, in [8], the Potency entry was “inactive”.
Regarding `CC1(C)CC(=O)c2c(C(F)(F)F)nn(-c3ccc(C(N)=O)c(NC4CCC(O)CC4)c3)c2C1` (stereo not given), the outcome in experiment [1] was inactive. Besides, the values for the Potency in [2] and in experiment [3] were 0.059 µM (active) and 0.132 µM (active), respectively. Besides, the Potency entry in experiment [6] and in [7] was “inactive” throughout.
Consider `CC[C@H](CC#N)OC(=O)N[C@@H](C)c1cccc(NC(=O)Nc2ccc(-c3cnco3)c(OC)c2)c1`, for which, in experiment [1], the result was inactive. Besides, the Potency in experiment [2] is 1.48 µM (active); in [8] it was 11.8 µM (active); in experiment [5], 0.418 µM (active); in experiment [6] it was 14.8 µM (active); in experiment [9], 18.7 µM (active); in experiment [7], 0.418 µM (active).
As for `COc1ccc(CCC(=O)Nc2nc3ccc(Cl)cc3s2)cc1OC`, in [1], the result was inactive. The Potency entry in experiment [2], in experiment [6], in experiment [9] and in experiment [7] was “inactive” each time.
Consider `O=S(=O)(O)c1ccc2cc(N=Nc3cc(S(=O)(=O)O)c4cccnc4c3O)ccc2c1`, for which the result in [1] was inactive. Further, the figures for the Potency in [8] and in [3] were 16.6 µM (active) and 2.35 µM (active), respectively. Also, the Potency result in experiment [5], in [6], in experiment [9] and in experiment [7] was “inactive” throughout.
For `Cc1c(C(=O)Nc2ccc(N3C[C@@H](C)O[C@@H](C)C3)nc2)cccc1-c1ccc(OC(F)(F)F)cc1`, in experiment [1], the outcome was inactive. Moreover, the Potency in experiment [4] is 4.69 µM (active); in experiment [5] it was 2.96 µM (active); in [6], 0.935 µM (active); in [9], 8.33 µM (active); in experiment [7], 1.18 µM (active); in experiment [10] it was 1.66 µM (active).
On to `C[C@@H]1CCO[C@H]2Cn3cc(C(=O)NCc4ccc(F)cc4F)c(=O)c(O)c3C(=O)N12`, for which the result in experiment [1] was inactive. Moreover, the Potency in [2] is 37.2 µM (active). Besides, in [7], the Potency entry is “inactive”.
On to `O=C(CCCN1CCN(c2ccc(F)cc2)CC1)NC1c2ccccc2CSc2ccccc21` (stereo not given), for which the result in [1] was inactive. For the same compound, the Potency in experiment [4] is 5.26 µM (active); in [5], 6.62 µM (active); in experiment [3] it was 3.72 µM (active); in experiment [9], 6.62 µM (active); in experiment [7] it was 4.69 µM (active); in [10], 8.33 µM (active).
As to `Cc1cccc2c1CC[C@H](CN1CCC(c3c(Cl)cccc3Cl)CC1)C[C@@H]2O`, the result in [1] was inactive. The Potency was 16.6 µM (active) in experiment [4], 18.7 µM (active) in [8] and 11.8 µM (active) in experiment [9].
